Screening data: PubChem, National Center for Advancing Translational Sciences (NCATS)
IL1B secr inh = qHTS for Inhibitors of Inflammasome Signaling: IL-1-beta AlphaLISA Primary Screen. THP-1 LPS/ATP IL-1B secretion, AlphaLISA, 16 h; stronger effect = lower value. activity change, % at 57.5 µM. 4.7% of 360,000 active. AID 743279, 2014; in the data active means activity change below about -50%; inconclusive means mostly about -30% to -49%
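Secreted IL-1B measured by AlphaLISA bead assay after 16 h compound exposure of THP-1 cells; compounds (final up to 57.5 uM) added 1 h before LPS (250 ng/mL) and ATP (1.25 mM) stimulation; lower signal means less secretion.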
HT1080NT lethal = qHTS for induction of synthetic lethality in tumor cells producing 2HG: qHTS for the HT-1080-NT fibrosarcoma cell line; AID 686970, 2013; Potency, µM (top dose mostly 46.1 µM), inactives show at the top dose activity, negative = less viability, hits mostly cytotoxic; HT-1080-NT fibrosarcoma viability, CellTiter-Glo ATP luminescence, 48 h; 1.6% of 360,000 active;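 further: NT is the 2HG producing partner of a matched IDH1 knockdown line; potency means the concentration at half of the fitted maximal effect; 0% = DMSO-treated cells and -100% = media-only wells without cells; nearly all actives have a fitted effect of over 55% in size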
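Toxicity toward the 2HG-producing NT line was scored as %Activity, normalised to DMSO and no-cell wells, from CellTiter-Glo luminescence after 48 hours' treatment.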
HT1080 IDH1KD tx = qHTS for induction of synthetic lethality in tumor cells producing 2HG: qHTS for the HT-1080-IDH1KD cell line; Potency, µM (titrated, usually from 46.1 µM), for the others: top-dose activity, negative = toxicity, most hits filed as cytotoxic; 2% of 360,000 active; HT-1080 IDH1 knockdown viability, ATP luminescence, 48 h; AID 686971, 2013;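 further: potency means the concentration at half of the fitted maximal effect; 0% = DMSO wells and -100% = cell-free medium wells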
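Knockdown cells (IDH1KD HT-1080) received compounds 2 h after plating at 750 cells/well and were kept 48 h at 37 °C in 5% FBS RPMI. A CellTiter-Glo luminescence read gave % activity for curve fitting.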
TDP1 cell noCPT = qHTS for Inhibitors of human tyrosyl-DNA phosphodiesterase 1 (TDP1): qHTS in cells in absence of CPT; DT40 Tdp1-/- hTDP1 cells, no CPT, ATP luminescence, 48 h; Potency, µM (doses to about 46.2 µM), for inactives: top-dose activity change, negative = growth inhibition, most hits filed as inhibitors; 15% of 420,000 active; further: potency means the concentration at half of the fitted maximal effect; nearly all actives have a fitted effect of over 55% in size
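Growth of hTDP1-complemented DT40 Tdp1-knockout cells is measured by ATP luminescence after at least 48 hr compound exposure at 37 °C, with DMSO substituting for the 20 nM CPT used in the parallel screen.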
TDP1 cell CPT = qHTS for Inhibitors of human tyrosyl-DNA phosphodiesterase 1 (TDP1): qHTS in cells in presence of CPT; chicken DT40 Tdp1-/-;hTDP1 cells + 20 nM CPT, ATP luminescence, 48 h; Potency, µM (series often up to 46.2 µM), for the others: top-dose activity change, negative = growth inhibition, hits mostly inhibitors; 12% of 420,000 active; AID 686979, 2013; further: potency means the concentration at half of the fitted maximal effect; nearly all actives have a fitted effect of over 55% in size
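Cell growth measured by CellTiter-Glo luminescence after a minimum 48 h, 37 C compound exposure with 20 nM CPT in Tdp1-knockout DT40 cells stably expressing hTDP1, seeded 400/well; qHTS titration format.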
An asterisk follows results filed as active; i = inactive; ? = inconclusive; · = no result given; [ ] = dose if it differs, or a comment. A selection: hits, their analogues and other compounds. The true share with any hit is near 19%. Unless noted, the call rests on the fitted dose curve; in most records, active means well fitted curve in the direction sought with a large enough effect; inconclusive means small, poorly fitted or top-dose-only effect, or another doubt; inactive means no such curve, though single readings can be large; an effect the other way counts as inactive or inconclusive. Unless noted, on the % scale 0 is the no-effect control and ±100 the full control effect.

SMILES	IL1B secr inh	HT1080NT lethal	HT1080 IDH1KD tx	TDP1 cell noCPT	TDP1 cell CPT
Cc1cc(CNC[C@H]2O[C@@H](n3ccc(=O)[nH]c3=O)[C@H](O)[C@@H]2O)no1	2	20%	24%	6%	-15%
c1ccc(Sc2ccccc2CN2CCCC2)cc1	-29	-3%	-2%	-25%	8%
c1ccc(C2Oc3ccccc3C3CC(c4cccs4)=NN32)cc1 (centres undefined)	-4	-17%	-23%	16µM*	?
CCN(c1ccccc1)S(=O)(=O)c1ccc(Cl)c(C(=O)NCC2CCCO2)c1 (centres undefined)	49	16%	16%	?	-24%
O=C(Nc1cc(S(=O)(=O)N2CCCC2)ccc1Cl)c1ccncc1	3	15%	7%	?	1%
Cc1cc(C(=O)N/N=C/c2ccc(N(C)C)cc2)c2ccccc2n1	36	3.7µM*	3.3µM*	4.1µM*	2.9µM*
O=c1[nH]n(Cc2ccccc2)c2ccccc12	12	18%	11%	-10%	33%
COc1ccc(C2CC(=O)N(C)c3ccccc3S2)cc1OC (centres undefined)	-14	-12%	1%	?	21µM*
CC(C)Oc1ccc(C(=O)Nc2ccc3oc(-c4ccncc4)nc3c2)cc1	·	·	·	-12%	-19%
COc1nc(=O)n(C2C=CC(=O)O2)cc1F (centres undefined)	0	?	?	2.3µM*	2.3µM*
Cc1ccc(Cn2c(C)cc3c(c2=O)C(c2cccs2)C(C#N)=C(N)O3)cc1 (centres undefined)	0	-3%	-11%	-34%	-2%
NC(=S)N/N=C/c1ccc(-c2cc(Cl)cc(Cl)c2)o1	-18	5%	8%	2.1µM*	5.8µM*
NC(=S)NN=C1CCC(C2CCCCC2)CC1 (centres undefined)	?	1%	-5%	3.7µM*	5.8µM*
NC(=O)N/N=C/c1cn(-c2ccccc2)nc1-c1cccs1	?	23µM*	10µM*	?	16µM*
C/C=C(\C)C(=O)NCCN1C2=NC[C@@H](C)N2C[C@@H]1Cc1ccc(OC)cc1	-1	1%	-14%	-5%	-15%
C[C@@]12C(=O)Nc3ccc(Br)cc3C(=O)N1[C@H]1c3ccccc3OC[C@@H]1[C@@H]2c1ccccc1	-24	-3%	-13%	?	?
O=C(c1ccc(Cl)cc1)C(CN1CCCCC1)c1ccccc1 (centres undefined)	-103*	5.8µM*	2.6µM*	2.1µM*	1.6µM*
O=C(O)/C=C/C(=O)c1ccc2c(c1)NC(=O)CO2	8	0%	3%	-10%	15%
CCN(CC)C(=O)/C(=C\c1ccc(Br)cc1)NC(=O)c1ccccc1OC	9	2%	-3%	15µM*	?
CCc1cccc(CN2CCC(CNC(=O)Nc3ccc(Cl)cc3)CC2)c1	6	15%	9%	?	?
COCCn1c(C)cc(C(=O)CSc2nc(C)c(C)c(C)n2)c1C	-6	8%	10%	23µM*	29µM*
S=C(NCc1ccccc1)N1CCN(C(=S)NCc2ccccc2)CC1	-8	1%[9.24 µM]	7%	2%	-2%
CC(C)(C)OC(=O)N1CCC(NC(=O)c2[nH]cnc2C(=O)Nc2cccc(Cl)c2)CC1	-58*	13%	10%	?	?
COc1ccc(CN2CCN(C3CCC3)CC2CCO)c(C)c1C (centres undefined)	4	-1%	-13%	-28%	12%
CCn1c(SCC(=O)c2cc(C)ccc2C)nc2cc(S(=O)(=O)N3CCOCC3)ccc21	11	-7%	0%	18µM*	?
SMILES	IL1B secr inh	HT1080NT lethal	HT1080 IDH1KD tx	TDP1 cell noCPT	TDP1 cell CPT
CCCCN1C(=O)C(=O)NC[C@@H]1Cc1ccc(O)cc1	18	22%	21%	-5%	-1%
CCCc1cc(=O)[nH]c(SCC(=O)N(C)C2CCCCC2)n1	14	-1%	-8%	0%	17%
CC(C)(C)OC(=O)N(CC1CCNCC1)C(=O)c1[nH]c(C(F)(F)F)nc1-c1ccccc1	-27	8%	0%	-9%	-3%
S=C(Nc1ccc(Cl)cc1Cl)Nc1ccccc1Oc1ccccc1	-17	-10%	-7%	?	-23%
CC1CCCC12NC(=O)NC2=O (centres undefined)	5	15%	16%	6%	-24%
CCC(C)(C)c1ccc(Oc2ccc(N)cc2)cc1	-12	16µM*	?	?	-11%
COc1ccccc1N(C)S(=O)(=O)c1ccc(C(=O)OCC(=O)Nc2cc(C)on2)cc1	12	4%	9%	2%	1%
CCc1nn2c(-c3ccccc3OC)ccnc2c1-c1ccc(F)cc1	·	·	·	?	23µM*
COCC(=O)Nc1cc(C(=O)N2CCc3c(Cl)cccc3C2)c2c(c1)nc(-c1ccncc1)n2C	·	·	·	3%	4%
C/C(=N\NC(=S)Nc1ccc(C)cc1)c1cccc(N)c1	34	-2%	0%	?	?
CCc1ccc(CN(C)C(=O)C2CCC(=O)N(CC3CCCCC3)C2)cc1 (centres undefined)	-10	-5%	-9%	?	23µM*
O=C(CSCC(=O)NN=Cc1ccccc1O)NN=Cc1ccccc1O	38	?	21µM*	5.8µM*	5.8µM*
CCC1CN(C(=O)N2CCC(C(=O)NCc3ccccc3F)CC2)c2ccccc2O1 (centres undefined)	·	·	·	15µM*	?
CCC1CCCCN1C(=O)CSc1nc2c([nH]c3ccccc32)c(=O)n1-c1cccc(OC)c1 (centres undefined)	·	·	·	26µM*	?
O=C(N/N=C/c1cccnc1)c1cc(-c2ccccc2OCc2ccccc2)n[nH]1	-23	?	?	23µM*	?
Cc1nnsc1C(=O)NC1CCCc2c1cnn2-c1ccc(C(C)(C)C)cc1 (centres undefined)	-29	-28%	-20%	7.3µM*	10µM*
CCN(CC)c1ccc(-c2nc(-c3ccco3)no2)cc1[N+](=O)[O-]	·	·	·	26µM*	?
